Compound activity from PubChem.
Shiga inhibitor: Shiga toxin inhibition. AID 2315. 290,000 tested, 9.2% active. inhibition, % at 38.7 µM. Vero cells, Shiga toxin protein synthesis inhibition reporter; in the data active means inhibition mostly above about 28%, no sharp cut-off; inactive means mostly below about 43%
Pf growth 48h: P. falciparum growth inhibition at 48 hours (one generation); P. falciparum luciferase growth in erythrocytes, 48 h; Potency, µM (highest dose often 28.7 µM), most hits filed as inhibitors; 310,000 tested, 5.9% active; AID 504832; active means well fitted inhibition curve with a large enough effect; inconclusive means small, poorly fitted or top-dose-only effect, or another doubt; inactive means no such curve, though single readings can be large or run the other way
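Cell-based growth assay: transgenic P. falciparum expressing firefly luciferase, cultured in red cells within RPMI 1640 containing 0.5% w/v Albumax, 24 mM bicarbonate and gentamycin. A drop in luciferase activity indicates inhibition.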
SARS PLpro yeast: inhibitors of SARS-CoV papain-like protease in yeast. 330,000 tested, 0.19% active. Potency, µM (series often up to 32.9 µM), actives largely listed as activators. S. cerevisiae expressing SARS-CoV PLpro, growth rescue; further: nearly all actives have a fitted effect of over 55% in size
Cycloheximide cs: counter-screen hit for Shiga toxin inhibitors, cycloheximide | cell reporter, cycloheximide protein synthesis inhibition counterscreen | 300,000 tested, 12% active | max response, % | AID 2314; in the data active means max response mostly above about 13%, no sharp cut-off; inactive means mostly below about 14%; further: read at 38.3 µM for the half of the compounds with a filed dose
NS1 inh: influenza NS1 inhibition; Potency, µM (doses to about 46.1 µM); 270,000 tested, 0.4% active; AID 2326; further: actives are rising curves; nearly all actives have a fitted effect of over 50% in size
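S. cerevisiae expressing influenza A NS1, grown in glucose, washed, then diluted 1:100 into pH 6.0 -URA galactose medium with 23 nl compound. Growth recovery read as OD600; NS1-free strain serves as control.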
Pf growth 96h: P. falciparum growth inhibition at 96 hours; P. falciparum luciferase reporter growth, 96 h; Potency, µM (series often up to 28.7 µM), usual class: inhibitors; 320,000 tested, 6.9% active; AID 504834; active means well fitted inhibition curve with a large enough effect; inconclusive means small, poorly fitted or top-dose-only effect, or another doubt; inactive means no such curve, though single readings can be large or run the other way
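Readout is luminescence from an integrated firefly luciferase in P. falciparum. Red cells, 2% hematocrit and 0.05% parasitemia final, were cultured with compound through two parasite generations (96 hours) at 37 C, 5% CO2.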
Large screens that a line does not name were inactive. A selection: hits, their analogues and other compounds. The true share with any hit is near 21%. Unless noted, the call rests on the fitted dose curve.

NC(=O)CCC(NC(=S)Nc1ccccc1)C(=O)O (stereo not drawn)	none
O=C(CN1CCCCC1)Nc1cccc(-n2cnnn2)c1	Pf growth 96h inconclusive
O=C(c1cc(C(=O)NCc2ccccc2)c(=O)n(Cc2ccccc2)c1)c1cc(Cl)ccc1O	Pf growth 48h 2.33µM, Pf growth 96h 0.657µM
CCOc1ccc2oc(C(=O)OCC(=O)N3C(C)CCCC3C)c(C)c2c1 (stereo not drawn)	Pf growth 48h inconclusive, Pf growth 96h inconclusive (no result: Shiga inhibitor, Cycloheximide cs, NS1 inh)
O=C(COC(=O)c1cccnc1Cl)Nc1ccc2c(c1)OCO2	Shiga inhibitor 97.1, Cycloheximide cs 31.6 (no result: NS1 inh)
COc1cccc(/C=C/C(=O)OCC(=O)c2c(N)n(C)c(=O)n(C)c2=O)c1	Pf growth 48h inconclusive, Pf growth 96h inconclusive (no result: Shiga inhibitor, Cycloheximide cs, NS1 inh)
Cc1cccc(NC(=S)NN2CCOCC2)c1C	Pf growth 96h inconclusive (no result: Pf growth 48h)
COc1cc(N=Nc2ccc3ccccc3c2)ccc1O	Cycloheximide cs 46.8 (no result: Shiga inhibitor)
CCOC(=O)NCCOC(=O)Nc1ccc(Cl)cc1	none (no result: NS1 inh)
CCOc1ccc(-n2cc(C(=O)Nc3cccc(C)n3)c3cc(OC)c(OC)cc3c2=O)cc1	none (no result: Shiga inhibitor, Pf growth 48h, SARS PLpro yeast, Cycloheximide cs, Pf growth 96h)
O=C(CN(C(=O)c1ccccc1Cl)C1CCCCC1)Nc1ccc(Cl)c([N+](=O)[O-])c1	Pf growth 48h 13µM
CC(C)(C)OC(=O)NCCCCCc1cn([C@@H](CO)C(=O)NCCCCCCCCCCC(=O)N2CCN(C(=O)OC(C)(C)C)CC2)nn1	Pf growth 48h 1.2µM, Pf growth 96h 2.9µM (no result: Shiga inhibitor, Cycloheximide cs, NS1 inh)
Cc1ccc(CNC(=O)C(=O)NCC2CCCN2S(=O)(=O)c2cccs2)cc1 (stereo not drawn)	Pf growth 48h inconclusive, Pf growth 96h inconclusive (no result: Shiga inhibitor, Cycloheximide cs, NS1 inh)
CCC1=Nc2cc(C(=O)NCCN3CCOCC3)ccc2Sc2ccccc21	Pf growth 96h inconclusive
Cc1ccc(NC(=S)NC2CCN(Cc3ccccc3)CC2)cc1C	Pf growth 48h inconclusive, Pf growth 96h inconclusive (no result: NS1 inh)
O=C(CSc1nncc2ccccc12)Nc1ccccc1	Pf growth 48h inconclusive
O=C(NCCc1cccc(Cl)c1)c1ccc2c(c1)OCO2	Shiga inhibitor 56, Cycloheximide cs 32
OCC1CCCN(C(=S)NCCc2ccccc2)C1 (stereo not drawn)	Cycloheximide cs 32.7, NS1 inh inconclusive
Cc1ccc(N2C(=O)c3ccccc3C2C(=O)c2ccc(C)c(C)c2O)cc1 (stereo not drawn)	Pf growth 48h inconclusive, Cycloheximide cs 18, Pf growth 96h 5.2µM
CCOc1ccccc1N1CCN(C(=O)c2cc(S(=O)(=O)N(C)C)ccc2N2CCCC2)CC1	Pf growth 48h 10µM, Pf growth 96h inconclusive (no result: Shiga inhibitor, Cycloheximide cs, NS1 inh)
Cc1ccc(NC(=O)CN2C(=O)S/C(=C/c3ccc(-c4cc(C(=O)O)ccc4C)o3)C2=O)cc1C	none (no result: Pf growth 96h)
CCCCN(C)CCNC(=O)CN1C(=O)CSc2ccc(S(=O)(=O)N3CCOCC3)cc21	none
O=C(CSc1ccc(-c2ccccn2)nn1)c1ccc([N+](=O)[O-])cc1	none (no result: NS1 inh)
O=C(N=C1SC2CS(=O)(=O)CC2N1c1ccc(F)cc1F)C1CC1 (stereo not drawn)	NS1 inh inconclusive
Cn1cnnc1SCC(=O)c1ccc2c(c1)CCCC2	Shiga inhibitor 68.7, Cycloheximide cs 32.3
Cc1nc([N+](=O)[O-])cn1Cc1cccc([N+](=O)[O-])c1	none
O=C(CSc1nncc2ccccc12)N1CCOCC1	Cycloheximide cs 17 (no result: Pf growth 96h)
COCC(C)NC(=O)CSc1nc(-c2ccccc2)c(-c2ccccc2)o1 (stereo not drawn)	Pf growth 96h inconclusive (no result: Pf growth 48h)
COc1cc(/C=N/Nc2nncn2/N=C/c2ccc(O)c(OC)c2)ccc1O	Shiga inhibitor 48, Cycloheximide cs 13 (no result: NS1 inh)
O=C(N/N=C/C(Br)=C\c1ccccc1)c1n[nH]c2c1CCC2	Shiga inhibitor 111, Cycloheximide cs 64 (no result: Pf growth 48h)
Cc1cc(N)c2ccccc2n1	none
CCCCn1c(N)c(N(CC(C)C)C(=O)c2ccc(S(=O)(=O)N(CC)c3ccccc3)cc2)c(=O)[nH]c1=O	Pf growth 48h 11.7µM, Pf growth 96h inconclusive (no result: Shiga inhibitor, Cycloheximide cs, NS1 inh)
Cc1c(NS(=O)(=O)c2cc(C(=O)NCCN(C)C)ccc2Cl)c(=O)n(-c2ccccc2)n1C	none (no result: Pf growth 48h)
NC(=O)c1c(NC(=O)c2ccccc2F)sc2c1CCCC2	Shiga inhibitor 83, Cycloheximide cs 49
COc1ccc(C(NC(=O)C(C)C)c2c(O)ccc3ccccc23)cc1 (stereo not drawn)	Pf growth 48h inconclusive
CCCCCNCC(=O)Nc1cccc(C(=O)Nc2cccc(C(F)(F)F)c2)c1	Pf growth 48h 4.7µM, Pf growth 96h 3.3µM
CC1(C)CC(=O)C/C(=N\NC(=O)CCc2ccc(S(=O)(=O)N3CCOCC3)cc2)C1	none (no result: NS1 inh)
CCCCCC(=O)N(O)C1CC(=O)N(c2ccccc2)C1=O (stereo not drawn)	Pf growth 48h 10µM, Pf growth 96h inconclusive
COc1ccc(CN2CCNC(=O)C2CC(=O)NCC2CCOCC2)c(F)c1 (stereo not drawn)	Pf growth 96h 10µM
Cc1ccc(C(=O)Oc2oc(-c3ccccc3)nc2C=Nc2ccc(N(C)C)cc2)cc1	Shiga inhibitor 130, Cycloheximide cs 78
c1ccc(N2CCN(Cc3ccnc4ccccc34)CC2)cc1	none
CC(C)(C)c1ccc(C(=O)Nc2cccnc2)cc1	Cycloheximide cs 26
CC(C)(C)NC(=O)NC(=O)CN1CCN(S(=O)(=O)/C=C/c2ccccc2)CC1	Pf growth 48h inconclusive
CCOC(=O)c1c(C)nc2sc3c(c2c1-c1ccc(OC)cc1)NC(c1ccccc1)NC3=O (stereo not drawn)	Pf growth 48h 13.1µM, Pf growth 96h 4.15µM
C=CCc1ccc(OCCCCCN2CCOCC2)c(OC)c1	none
O=C(CSc1nc2ccccc2c2c1CCCC2)N1CCOCC1	Pf growth 96h 9.3µM
CN(C)S(=O)(=O)c1ccc(N2CCCC2)c(C(=O)OCC(=O)N2CCN(c3ccccc3)CC2)c1	Pf growth 48h 15µM (no result: Shiga inhibitor, SARS PLpro yeast, Cycloheximide cs, NS1 inh)
N#CC1=C(N)S[C@H](C(=O)C23CC4CC(CC(C4)C2)C3)[C@H]1c1ccncc1	Pf growth 48h 10µM, Pf growth 96h 4.7µM
CCN(CC)S(=O)(=O)c1cc(C(=O)OCC(=O)Nc2cccc(Br)c2)ccc1F	none
O=C(COC(=O)c1ccccn1)Nc1nc(-c2ccccc2)cs1	Shiga inhibitor 81, Cycloheximide cs 42, Pf growth 96h inconclusive
COc1ccc(C(O)(C(C)C)C(CN2CCOCC2)c2ccc(Cl)cc2)cc1 (stereo not drawn)	Pf growth 48h 8.3µM
NC(=O)c1ccsc1NC(=O)COC(=O)c1cc(Cl)ccc1O	none (no result: Shiga inhibitor, Cycloheximide cs, NS1 inh)
CC1CCCN(C(=S)NCc2ccccc2)C1 (stereo not drawn)	none
CC(NC(=O)C(C)(C)C)C(c1cccs1)N1CCOCC1 (stereo not drawn)	none
O=C(NCCCCNC(=O)c1ccccc1Cl)c1ccccc1Cl	none
